This excerpt belongs to a sample that is enriched for hits.
Sm TGR block = qHTS Assay for the Inhibitors of Schistosoma Mansoni Peroxiredoxins; Schistosoma mansoni thioredoxin glutathione reductase (TGR), Q962Y6; purified TGR, DTNB reduction, TNB absorbance 405 nm; Potency, µM (doses to about 114 µM), without a hit: at the highest dose activity change, negative = inhibition, actives largely listed as inhibitors; 360,000 tested, 3% active; AID 485364, 2010; note: potency is the fitted concentration of half-maximal effect; % is set by controls: 0 for no effect and ±100 for the full control effect; nearly all actives have a fitted effect of over 60% in size
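Kinetic colorimetric format: TGR-catalysed, NADPH-driven DTNB reduction monitored via TNB absorbance. Enzyme dispensed at 20 nM; compound exposure 15 min at room temperature before reaction start.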
FBPA Giardia inh = qHTS Assay for Inhibitors of Fructose-1,6-bisphosphate Aldolase from Giardia Lamblia | A8B2U2 | purified Giardia FBPA | Potency, µM (highest dose often 59.6 µM), for the others: top-dose activity, negative = inhibition, usual class: inhibitors | 290,000 tested, 0.71% active | AID 2451, 2010; note: potency is the fitted concentration of half-maximal effect; % is set by controls: 0 for no effect and ±100 for the full control effect; nearly all actives have a fitted effect of over 55% in size
Target sequence (A8B2U2 whole entry, looked up): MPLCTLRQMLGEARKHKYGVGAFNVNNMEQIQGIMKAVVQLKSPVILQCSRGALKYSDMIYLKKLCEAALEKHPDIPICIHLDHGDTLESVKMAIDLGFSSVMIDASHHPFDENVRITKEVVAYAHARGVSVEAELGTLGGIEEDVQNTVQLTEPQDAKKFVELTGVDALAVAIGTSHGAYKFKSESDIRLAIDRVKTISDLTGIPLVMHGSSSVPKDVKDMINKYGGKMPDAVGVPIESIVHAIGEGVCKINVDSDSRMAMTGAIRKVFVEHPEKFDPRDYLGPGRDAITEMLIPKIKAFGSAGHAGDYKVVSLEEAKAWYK
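Giardia FBPA (40 nM reagent) was preincubated 10 min at RT with compound (up to 57.5 uM final), then substrate plus GAPDH/TPI/NAD/arsenate coupling system with diaphorase/resazurin was added; resorufin fluorescence (525/598 nm) was read after 20 min.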
Cycloheximide cs = Cycloheximide Counterscreen for Small Molecule Inhibitors of Shiga Toxin. cell reporter, cycloheximide protein synthesis inhibition counterscreen. max response, %. 300,000 tested, 12% active. AID 2314, 2010; in the data active = max response mostly above about 13%, no sharp cut-off; inactive = mostly below about 14%; note: read at 38.3 µM for the half of the compounds with a filed dose; 0% is about no effect
Shiga inhibitor = A qHTS for Small Molecule Inhibitors of Shiga Toxin; Vero cells, Shiga toxin protein synthesis inhibition reporter; inhibition, % at 38.7 µM; 290,000 tested, 9.2% active; in the data active = inhibition mostly above about 28%, no sharp cut-off; inactive = mostly below about 43%; note: 0% is about no effect
Tb PYK inh = qHTS of Trypanosoma Brucei Inhibitors; TbPYK enzyme, Kinase-Glo Plus ATP luminescence, 45 min; Potency, µM (highest dose often 76.8 µM), without a hit: top-dose activity, negative = inhibition, hits mostly inhibitors; 410,000 tested, 0.12% active; AID 624173, 2012; note: potency is the fitted concentration of half-maximal effect; % is set by controls: 0 for no effect and ±100 for the full control effect; nearly all actives have a fitted effect of over 50% in size
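T. brucei PYK with substrate was exposed to pin-transferred compounds across a concentration series, then started with 130 uM ADP (final). After 45 min at room temperature, Kinase-Glo Plus luminescence was read, normalized and curve-fitted.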
LmPK inhibitor = qHTS Assay for Inhibitors of Leishmania Mexicana Pyruvate Kinase (LmPK); Q27686; purified LmPK, Kinase-Glo ATP luminescence, 1 h; Potency, µM (highest dose often 57.5 µM), for the others: top-dose activity change, negative = inhibition, most hits filed as inhibitors; 290,000 tested, 0.37% active; note: potency is the fitted concentration of half-maximal effect; % is set by controls: 0 for no effect and ±100 for the full control effect
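Purified LmPK (0.1 nM) converted ADP (0.1 mM) to ATP with PEP (0.5 mM) in imidazole buffer pH 7.2 with KCl and MgCl2, 1 h at room temperature. ATP was read by Kinase-Glo luminescence; data normalized to uninhibited and no-enzyme controls.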
The depositor's hits bear a star; ? = inconclusive; . = no result shown; [ ] = remark or other dose. Unless noted, calls come from the whole dose curve; as a rule, active = well fitted curve in the direction sought with a large enough effect; inconclusive = small, poorly fitted or top-dose-only effect, or another doubt; inactive = no such curve, though single readings can be large; an effect the other way counts as inactive or inconclusive.

SMILES	Sm TGR block	FBPA Giardia inh	Cycloheximide cs	Shiga inhibitor	Tb PYK inh	LmPK inhibitor
CC(=O)N1c2ccc(S(=O)(=O)NCCC(=O)Nc3ccc(C)cc3Br)cc2CC1C (configuration not stated)	-3%	.	.	.	3%	.
COc1ccc(NC(=O)Nc2ccccc2C(N)=O)cc1OC	2%	-1%	19	9	3%	?
O=C(NC12CC3CC(CC(C3)C1)C2)c1ccc([N+](=O)[O-])o1	0%	2%	11*	15	1%	3%
COc1ccc(-n2c(=O)c3c4c(sc3n(Cc3ccccc3)c2=O)CN(C(C)=O)CC4)cc1OC	-5%	.	.	.	-2%	.
Cc1cc(C(=O)Nc2sc3c(c2C#N)CCC(C)C3)no1 (configuration not stated)	-5%	-2%	36*	76*	-18%	0%
COc1ccccc1CNC(=O)C(CCSC)NS(=O)(=O)c1ccc2c(c1)oc(=O)n2C (configuration not stated)	0%	0%	52*	42	2%	2%
CC(C)(C)Cc1c(-c2ccco2)nc2ccc(Cl)cn12	.	.	.	.	4%	.
COc1cc(OC)cc(-c2noc([C@@H]3O[C@H](CO)[C@H](O)[C@H](O)[C@H]3O)n2)c1	.	.	.	.	-4%	.
O=C1NC(=O)C(=Cc2ccccc2Oc2ccc(F)cc2)C(=O)N1	71µM*	-19%	4	-3	-36%	4%
O=C(CCCOc1ccc(Cl)cc1Cl)N1CCC2(CC1)OCCO2	?	-7%	17*	34	-5%	-5%
COC(=O)C1=C(CS(=O)(=O)c2ccccc2)NC(=O)NC1c1ccccc1 (configuration not stated)	-2%	-6%	-3	-1	8%	6%
O=C1NCCC/C1=N\Nc1ccc(Br)cc1	-28%	-9%	8.2*	49	2%	0%
CCOc1ccc(OCc2cccc(C(=O)N/N=C/c3cccnc3)c2)cc1	-8%	1%	88*	166*	0%	3%
CCOc1ccc(N2C(=O)NC(=O)/C(=C/c3cnc(SC)nc3)C2=O)cc1	8.9µM*	9%	-2	12	?	11%
Cc1ccn2c(=O)nc(SCC(=O)NCc3ccco3)nc2c1	35µM*	.	.	.	-2%	.
CCc1ccc(-c2ccc(SCc3ccccn3)nn2)cc1	-1%	0%	41*	103*	-1%	-5%[11.5 µM]
COc1ccc(NC(=O)c2cc(-c3ccco3)on2)cc1	-24%	6%	61*	89*	-11%	13%
CCN(CC)CCN(C(=O)c1ccc(C(=O)c2ccccc2)cc1)c1nc2cc3c(cc2s1)OCO3	-5%	?	4	10	-5%	-5%
Cn1c(N/N=C/c2cccs2)cc(=O)n(C)c1=O	-26%	?	21*	22	-11%	-9%
Cc1ccc(N2C(=O)N(CC(=O)Nc3ccc(C)cc3C)C(=O)C2C)cc1 (configuration not stated)	2%	-5%	18	31	0%	1%
Cc1ccc(C(=O)NN=C2CCCCCC2)s1	-19%	-14%	47*	59*	0%	-2%
O=c1[nH]c(/C=C2\C=Nc3ccccc32)c(O)n1Cc1ccccc1F	.	-12%	2	40	0%	1%
C=CCn1c(-c2cccs2)nc2ccccc21	-1%	-11%	16*	23*	0%	-17%
Cc1c(C)n(Cc2ccc(F)cc2)c2ccc(C(=O)NCc3ccco3)cc12	-3%	.	.	.	-6%[15.4 µM]	.
CCN1CCN(C(=O)C(C)Nc2cc(Cl)c(OC)cc2OC)CC1 (configuration not stated)	20µM*	?	-2	15	-2%	1%
SMILES	Sm TGR block	FBPA Giardia inh	Cycloheximide cs	Shiga inhibitor	Tb PYK inh	LmPK inhibitor
Cc1cccc(CN2C(=O)CC(c3ccc(Cl)cc3)c3c(C)nn(-c4nc(C)cc(C)n4)c32)c1 (configuration not stated)	0%	.	.	.	-3%	.
Cc1noc(C)c1S(=O)(=O)Nc1ccc(C(=O)Nc2ccc(Br)cc2)cc1	-7%	.	.	.	0%	.
COC(=O)c1ccc(C(=O)NC(=S)Nc2nc3c(s2)CC(C)CC3)cc1 (configuration not stated)	-6%	?	27*	7	-6%	5%
CCCCN(CC)C(=O)CCn1c(=O)c2cccn2c2cccnc21	1%	.	.	.	-1%	.
O=C(NCCSCc1c(F)cccc1Cl)c1ccco1	7%	-12%	29*	119	-3%	6%
O=C(NCc1cccs1)c1noc2c1CCCCC2	-5%	3%	23*	54*	0%	-10%
Cc1csc(Nc2ccc(Cl)cc2)n1	0%	-8%	24*	73*	-5%	2%
CCCNC(=O)c1cccc(COc2ccccc2OC)c1	-6%	3%	50*	123*	3%	-7%
Cc1ccc2c(CC(=O)Nc3sccc3C(N)=O)coc2c1	-12%	0%	41*	81*	-8%	2%
O=C(O)c1ccccc1OS(=O)(=O)O	.	1%	0	-3	.	.
COc1ccc(/C=C2\SC(c3ccc(C)cc3)=NC2=O)cc1OC	-17%	?	9	3	8.9µM*	?
CC1CC=C2C(C#N)=C(N)C(C#N)(C#N)C(c3cccs3)C2C1 (configuration not stated)	50µM*	?	2	3	-14%	-1%
COc1ccc(C2=NN(c3ccc(C=O)cc3)C(c3ccccc3)C2)cc1 (configuration not stated)	2%	0%	-4	20	0%	3%
COc1ccc(CN(C)c2ccc(-c3nc(-c4ccccc4)no3)cc2[N+](=O)[O-])cc1	-3%	.	.	.	1%	.
Cc1ccc(/C=N/n2c(-c3cccnc3)n[nH]c2=S)s1	-7%	12%	-3	7	?	-4%
COc1ccc(CNC(=S)N/N=C/c2ccc(O)c(OC)c2)cc1	-3%	-6%	-3	18	-23%	-1%
COc1ccc(C(=O)NCc2cccnc2)cc1S(=O)(=O)N1CCOCC1	2%	1%	-1	0	-5%	0%
COc1ccc(CNC(=O)CCc2c(C)nc3c4cccnc4nn3c2C)cc1	3%	.	.	.	2%	.

Compound activity (PubChem)
